In PubChem BioAssay AID651629 (Sanford-Burnham Center for Chemical Genomics, 2012):
This is one part of the list. Calls of active or inactive are those of the source.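 The calls were made as follows: active = mean inhibition across replicates of 40% or more; inactive = mean inhibition below 40%.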

Test: TAG lipid buildup inhibition in H9c2 – cell-based, single concentration, Nile Red fluorescence, confirmation (AID 651629);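 also: plate controls were DMSO only wells for no effect and Triacsin C treated wells for full effect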
Conditions: H9c2 lipid accumulation, at 12.5 µM, hits give high values, cells loaded with 200 µM oleic acid

inhibition, inactive:
COc1cc(NC(=O)c2cncc(-c3ccc(C#N)cc3)c2)cc(C(=O)Nc2cccc(C(F)(F)F)c2)c1 39.1%
O=C(Nc1nc(-c2ccncc2)cs1)C1COc2ccccc2O1 (stereo not given) 31.4%
Cc1ccc(-c2nc3ccccc3[nH]2)cc1NC(=O)c1sc2ccccc2c1Cl 35.7%
COC(=O)c1ccc(-c2c(-c3ccccc3)ncc3cc(OC)c(OC)cc23)cc1 13.2%
C=CCNC(=S)N/N=C/c1ccc(C)s1 24.3%
O=C(Nc1ccccc1)Oc1cccc2cccnc12 -3.58%
COC(=O)c1ccc(NCc2cc(O)ccc2O)cc1 29.9%

inhibition, active:
C=CCn1c(SCc2c(C)noc2C)nc2sc3c(c2c1=O)CCC(C)C3 (stereo not given) 49.4%
COc1ccc(-c2cc(NC=O)c3ncc(-c4cc(OC)c(OC)c(OC)c4)n3c2)c(OC)c1 79.3%
O=C1c2ccccc2C(=O)c2c1cccc2N1CCN(C/C=C/c2ccccc2)CC1 64%
Cc1onc(NC(=O)c2ccc([N+](=O)[O-])o2)c1Br 46%
CN(C)C(=O)c1cccc(-c2cnc3c(NC=O)cc(-c4ccc(C(=O)N5CCOCC5)cc4)cn23)c1 58%
COc1cc(/C=C2\Oc3ccc(C#Cc4ccc(O)cc4)cc3C2=O)cc(OC)c1 103%
O=C(Nc1cc2c3c(c1)C1CCCC1CN3CC1CCCC21)c1ccc([N+](=O)[O-])cc1 (stereo not given) 56.6%
COc1ccc(Nc2cc(=O)oc3ccccc23)cc1 50.6%
CN(C)CCNC(=O)c1cccc(-c2cnc3c(NC=O)cc(-c4cccc(C(F)(F)F)c4)cn23)c1 50.4%
CCN(CC)CCC(c1ccc2c(c1)OCO2)c1c(OC)cc(OC)c2c(-c3ccccc3)cc(=O)oc12 (stereo not given) 47.8%
COC(=O)Nc1nc2ccc(Sc3ccccc3)cc2[nH]1 66.1%
COc1ccccc1C1C2=C(COC2=O)Nc2cc3c(cc21)OCO3 (stereo not given) 61.4%
CN(C)C(=S)N=c1ssc(=S)n1Cc1ccco1 62.1%
COc1ccc(/C=C2/CCCc3ccccc3C2=O)cc1 54.5%
C=CCC[C@@H](Cc1ccc(F)cc1)C(=O)OC[C@H](Cc1c[nH]c2ccccc12)NC(=O)[C@@H](CC=C)CC(=O)N(CCO)Cc1ccccc1 80%
CC(=O)c1ccc(Oc2cc(C)nc(-n3nc(C)cc3C)n2)cc1 63.2%
CC1(C(=O)NCc2ccco2)Cc2c(-c3ccc4c(c3)OCO4)ccnc2O1 (stereo not given) 61.9%
Cc1ccccc1NC(=O)CSc1nc2ccc(Nc3nc(N4CCOCC4)nc(N4CCOCC4)n3)cc2s1 77.3%
